G9a block: blocks human histone lysine methyltransferase G9a; G9a H3K9 monomethylation, AlphaScreen, 2 h; 8.8% of 350,000 active; AID 504332; Q96KQ7; Potency, µM (highest dose often 102 µM), hits mostly inhibitors; also: nearly all actives have a fitted effect of over 75% in size
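AlphaScreen read-out: biotin-H3K9 peptide (500 nM) methylation by 20 nM enzyme with 20 uM SAM, 2 h at room temperature after 15 min compound preincubation; anti-monomethyl H3K9 antibody plus donor/acceptor beads, 10 min dark.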
HP1b chromo inh: HP1-beta chromodomain-methylated histone interaction inhibition. P83916. AlphaScreen HP1-beta / biotin-H3K9me3 peptide binding. Potency, µM (top dose mostly 114 µM), hits mostly inhibitors. 0.56% of 390,000 active. AID 540317; also: nearly all actives have a fitted effect of over 70% in size
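HP1-beta protein (50 nM final) preincubated 30 min at room temperature with biotinylated H3(1-18)K9me3 peptide (50 nM) in PBS pH 7.4, 0.01% Tween-20, then compound added for 30 min. AlphaScreen streptavidin donor/nickel chelate acceptor beads (10 ug/mL final), 30 min dark, luminescence read.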
GLS inh: glutaminase GLS (human) inhibition | Potency, µM (series often up to 45.5 µM), hits mostly inhibitors | 0.21% of 410,000 active | AID 624170 | GLS enzymatic activity, qHTS titration | O94925
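hKGA in 45 mM KH2PO4 (pH 8.2), 0.02% Tween-20 with compound, then 1mM L-Glutamine (stock as added) plus glutamate oxidase/HRP/Amplex red coupling mix. Fluorescence read initially and after 30 min at RT; signal change reflects glutamate formation.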
JMJD2A Tudor: inhibitors of human JMJD2A Tudor domain; AID 504339; O75164; 4.4% of 390,000 active; Potency, µM (titrated, usually from 114 µM), most hits filed as inhibitors; AlphaScreen JMJD2A-Tudor / H3K4me3 peptide binding; also: nearly all actives have a fitted effect of over 50% in size
BAZ2B block: BAZ2B (human) inhibition; AlphaScreen BAZ2B-H3K14Ac peptide displacement; Potency, µM (titrated, usually from 114 µM), hits mostly inhibitors; 4.4% of 360,000 active; also: nearly all actives have a fitted effect of over 60% in size
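Compounds, titrated to a top concentration of 110 uM, were incubated 30 min at room temperature with preformed BAZ2B/acetyl-K14 H3 peptide complex (50 nM each). Proximity signal was measured by AlphaScreen after 20 min with beads.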
Large screens that a line does not name were inactive. In the library only some 10% were active in any assay of this set; here they are far more common. Calls follow the shape of the dose curve; as a rule, active = well fitted curve in the direction sought with a large enough effect; inconclusive = small, poorly fitted or top-dose-only effect, or another doubt; inactive = no such curve, though single readings can be large; an effect the other way counts as inactive or inconclusive.

NC(=O)c1ccccc1NC(=O)CSC1=NCCS1	G9a block 50µM
Cc1cc(OCC(=O)Nc2ncn[nH]2)ccc1Cl	JMJD2A Tudor inconclusive, BAZ2B block 45µM
CCN(CC(=O)Nc1ccccc1C(F)(F)F)C(=O)c1ccc2c(c1)NC(=O)C(C)S2 (stereo unspecified)	none (no result: G9a block, HP1b chromo inh, JMJD2A Tudor, BAZ2B block)
O=C(/C=C/c1ccco1)NC(=S)Nc1cccc(-c2nc3ccccc3o2)c1	G9a block inconclusive, JMJD2A Tudor 50.1µM, BAZ2B block 44.7µM
COc1cc(C)ccc1OCCOCCOc1ccccc1Br	none (no result: G9a block)
CC1(C)CC(=O)c2cc(C(=O)Nc3ccc(Br)cc3)c(=O)[nH]c2C1	none
CCCN(CCC)c1nn2c(=O)c(C(=O)NCc3cc(Br)ccc3OC)cnc2s1	none
O=C(Nc1ccc(S(=O)(=O)Nc2cnc3ccccc3n2)cc1)c1ccc(Cl)cc1Cl	none (no result: G9a block, BAZ2B block)
COC1CCCCC1Nc1cc(C)cc(C)c1 (stereo unspecified)	G9a block 14µM, HP1b chromo inh 18µM, JMJD2A Tudor 18µM, BAZ2B block 35µM
COc1ccc(Nc2ccncc2[N+](=O)[O-])cc1	BAZ2B block inconclusive
Cc1ccc(-c2nnc(N3CCN(C(=O)c4cccs4)CC3)c3ccccc23)cc1	G9a block inconclusive, GLS inh 20µM
CCC1(C)CN=C(c2ccccc2)NC1 (stereo unspecified)	JMJD2A Tudor 35.5µM (no result: G9a block, BAZ2B block)
COc1cccc(Nc2ncc3nc(C)c(=O)n(CCc4ccccc4)c3n2)c1	none (no result: HP1b chromo inh, GLS inh, JMJD2A Tudor, BAZ2B block)
CCc1ccc2c(CN3CCC(C(=O)OC)CC3)cc(=O)oc2c1	G9a block 50.1µM
CC(Sc1nc(NCc2ccccc2)nc(N(C)C)n1)C(=O)Nc1ccccc1 (stereo unspecified)	none (no result: G9a block)
[O-]/C(=C(\C(=S)Nc1ccccc1F)[n+]1ccccc1)c1ccc(-c2ccccc2)cc1	G9a block 32µM
O=C(O)c1cc(-c2ccc(/C=C3/SC(=S)N(Cc4ccccc4)C3=O)o2)ccc1Cl	G9a block 13µM, HP1b chromo inh inconclusive, JMJD2A Tudor 56µM, BAZ2B block inconclusive
COc1cc(OC)cc(C(=O)NC(=S)Nc2ccc(Cl)c(C(=O)O)c2)c1	G9a block 44.7µM, JMJD2A Tudor 89.1µM, BAZ2B block inconclusive
Cc1cc(C)cc(N(CC(=O)N2CCN(Cc3ccccc3)CC2)S(=O)(=O)c2c(C)noc2C)c1	G9a block 50µM
COc1ccc(N2CCN(C(=O)COC(=O)Cc3c(F)cccc3Cl)CC2)cc1	G9a block 50.1µM, JMJD2A Tudor inconclusive, BAZ2B block inconclusive
COc1ccc(CCNc2nc(C)c(C(C)=O)s2)cc1OC	G9a block 3.98µM, HP1b chromo inh inconclusive, JMJD2A Tudor inconclusive, BAZ2B block inconclusive
Cc1ccc(S(=O)(=O)n2nnc3ccccc32)c(C)c1C	G9a block 50µM, BAZ2B block inconclusive
C[N+](C)(CCCCCC[N+](C)(C)C1c2ccccc2-c2ccccc21)C1c2ccccc2-c2ccccc21	none (no result: G9a block, HP1b chromo inh, JMJD2A Tudor, BAZ2B block)
CCCNC(=O)c1cc(C2CCCCN2S(=O)(=O)Cc2cccc(C(F)(F)F)c2)on1 (stereo unspecified)	none (no result: G9a block, HP1b chromo inh, JMJD2A Tudor, BAZ2B block)
Cc1cc(C)c(OCCCCNCc2ccccc2)c(Cl)c1	JMJD2A Tudor 1.4µM, BAZ2B block 56µM
CC1(C(=O)NCc2ccccc2)CCC(=O)N1CCCn1ccnc1 (stereo unspecified)	none (no result: G9a block, HP1b chromo inh, JMJD2A Tudor, BAZ2B block)
COc1ccc(-c2cc(OC(=O)c3ccc(F)cc3)c3c(C)oc(C)c3c(=O)c2)cc1	G9a block 25.1µM, BAZ2B block 50.1µM (no result: HP1b chromo inh, GLS inh, JMJD2A Tudor)
CC(/C=C/c1ccco1)=N/NC(=O)c1ccc(C)nc1	none
CCCn1c(N)c(C(=O)CN(C)CC(=O)Nc2ccc(C)cc2)c(=O)[nH]c1=O	G9a block 44.7µM, JMJD2A Tudor 22.4µM
O=C(O)c1cccc(NC(=S)NCc2ccccc2)c1	none
CCN1C(=O)[C@H]2[C@@H](c3ccc(-c4ccc(Cl)c(Cl)c4)c(OC)c3)N3CCCC[C@@]3(C(=O)OC)[C@H]2C1=O	none (no result: G9a block, BAZ2B block)
Cc1nnc(SCc2cc(=O)[nH]c(=S)[nH]2)s1	G9a block 28µM, JMJD2A Tudor inconclusive, BAZ2B block inconclusive
c1cc2cn[nH]c2cc1NC1CCCCCC1	G9a block 4.5µM, JMJD2A Tudor inconclusive, BAZ2B block inconclusive
O=C(CSc1nnnn1-c1ccccc1)NC(=O)NCc1ccco1	JMJD2A Tudor inconclusive, BAZ2B block inconclusive
COc1ccc(C(=O)NCCc2ccc(Cl)cc2)cc1S(=O)(=O)N1CCCCC1C (stereo unspecified)	none
Oc1cccc(Nc2c3ccccc3nc3ccccc23)c1	G9a block 40µM, JMJD2A Tudor inconclusive, BAZ2B block inconclusive
Cc1ccc(/C=C2/NC(=O)N(Cc3ccccc3)C2=O)o1	G9a block inconclusive, JMJD2A Tudor inconclusive
Cc1cc(Nc2cccc(C(=O)O)c2)n2ncnc2n1	none

Screens from PubChem.
